Normalized growth data for 1 compound are collected here from PubChem BioAssay AID1159580 (chemical genetic matrix, 2015).

Among all 5,500 compounds or so, about 2,000 (36%) were called active. Not shown: some 18% with an inconclusive outcome. This is one part of the list. A number with no mark means an inactive call. No stated cut-off is given here; in the data, active means normalized growth mostly below about 0.91 (no sharp cut-off); inconclusive means no clear call, values can overlap the other calls; inactive means mostly above about 0.92.

The assay is described as follows: chemical genetic growth profiling, strain panel (AID 1159580).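 Further: tested at 20 µM; growth read once vehicle control cultures reached saturation at 30 °C; 1 = growth at the plate median or of vehicle wells; lower values mean less growth of the strain.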 The settings on record: S. cerevisiae deletion strains, growth OD.

For `O=C(O)c1cc[c]([Hg][Cl])cc1`, the normalized growth was 0.825 (active) (locus YAL040C, strain CLN3, hits give low values); 1.01 (locus YCL061C, strain MRC1 (second series), hits give low values); 1 (locus YDR150W, strain NUM1, hits give low values); 0.943 (locus YDR363W, strain ESC2, hits give low values); 0.757 (active) (locus YER002W, strain NOP16, hits give low values); 0.339 (active) (locus YGR078C, strain PAC10, hits give low values). Moreover, the normalized growth is, setting by setting: (locus YMR307W, strain GAS1, hits give low values) 0.981; (locus YNL128W, strain TEP1, hits give low values) 0.955; (locus YNL175C, strain NOP13, hits give low values) 0.918; (locus YNL197C, strain WHI3, hits give low values) 0.731 (active); (locus YNL224C, strain SQS1, hits give low values) 0.948; (locus YNL322C, strain KRE1, hits give low values) 1.01. In addition, the normalized growth by setting is: (locus YOR083W, strain WHI5 (second series), hits give low values) 0.77 (active); (locus YPL055C, strain LGE1, hits give low values) 0.961.
